Reference: the supplement of paper PMC4022240
± gives the standard deviation.

How the values were obtained:
Assay in all cases: peptide microarray binding signal (635 nm), min-max normalized on array (fraction of array maximum); higher = stronger binding
[1] = molecular target: T1, HaloTag-ATRX ADD domain (163-292)
T1 chain: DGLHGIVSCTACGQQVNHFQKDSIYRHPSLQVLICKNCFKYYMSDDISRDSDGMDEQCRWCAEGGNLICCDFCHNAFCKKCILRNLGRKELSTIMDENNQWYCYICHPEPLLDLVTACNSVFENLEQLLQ
Method in brief: (§1)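 Histone 13-mer peptide–cellulose conjugates were printed in triplicate on nitrocellulose with a Cy3 tracer, then blocked overnight at 4°C. Arrays were probed for 1 h at 4°C with biotin-labelled HaloTag reader fusions (10 nM to 1 μM) plus streptavidin-Alexa Fluor 647, or with rabbit histone antibodies (1:10,000 to 1:2,000) plus anti-rabbit Alexa 647. An Axon GenePix 4000B scanned 635 nm for signal and 532 nm for misprints. Binding signal is the triplicate-spot mean intensity, min-max scaled per library.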

[2] = molecular target: HaloTag-ING2 PHD (mouse Ing2 200-280)
Method in brief: as §1

[3] = molecular target: anti-H3K4me3 antibody ab8580
Method in brief: as §1

[4] = molecular target: anti-H3K9me3 antibody ab8898
Method in brief: as §1

[5] = peptide region: H3 112-124, peptide modifications: H3K115ac H3K122me3, binder concentration: 1:2,000 dilution
[6] = peptide region: H3 112-124, peptide modifications: H3K115ac H3K122me3, binder concentration: 1:10,000 dilution
[7] = peptide region: H3 50-62, peptide modifications: H3S57ph, binder concentration: 1:2,000 dilution
[8] = peptide region: H3 50-62, peptide modifications: H3S57ph, binder concentration: 1:10,000 dilution
[9] = peptide region: H3 50-62, peptide modifications: H3K56me3 H3T58ph, binder concentration: 1:2,000 dilution
[10] = peptide region: H3 50-62, peptide modifications: H3K56me3 H3T58ph, binder concentration: 1:10,000 dilution
[11] = peptide region: H3 112-124, peptide modifications: H3K115ac H3K122me1, binder concentration: 1:2,000 dilution
[12] = peptide region: H3 112-124, peptide modifications: H3K115ac H3K122me1, binder concentration: 1:10,000 dilution
[13] = peptide region: H3 112-124, peptide modifications: H3K115ac H3K122ac, binder concentration: 1:2,000 dilution
[14] = peptide region: H3 112-124, peptide modifications: H3K115ac H3K122ac, binder concentration: 1:10,000 dilution
[15] = peptide region: H3 73-85, peptide modifications: H3K79me3, binder concentration: 1:2,000 dilution
[16] = peptide region: H3 73-85, peptide modifications: H3K79me3, binder concentration: 1:10,000 dilution
[17] = peptide region: H3 112-124, peptide modifications: H3K115ac H3K122me2, binder concentration: 1:2,000 dilution
[18] = peptide region: H3 112-124, peptide modifications: H3K115ac H3K122me2, binder concentration: 1:10,000 dilution
[19] = peptide region: H3 73-85, peptide modifications: H3T80ph, binder concentration: 1:2,000 dilution
[20] = peptide region: H3 73-85, peptide modifications: H3T80ph, binder concentration: 1:10,000 dilution
[21] = peptide region: H3 73-85, peptide modifications: H3K79me2, binder concentration: 1:2,000 dilution
[22] = peptide region: H3 73-85, peptide modifications: H3K79me2, binder concentration: 1:10,000 dilution
[23] = peptide region: H3 112-124, binder concentration: 1:2,000 dilution
[24] = peptide region: H3 112-124, binder concentration: 1:10,000 dilution

B1: H3 112-124 I H A Kac R V T I M P Kme3 D I (peptide)
chain: IHAKRVTIMPKDI
- peptide microarray binding signal ([1]; peptide region: H3 112-124, peptide modifications: H3K115ac H3K122me3, binder concentration: 50 nM): 0.0118 ± 0.00049
- peptide microarray binding signal ([1]; peptide region: H3 112-124, peptide modifications: H3K115ac H3K122me3, binder concentration: 500 nM): 0.027 ± 0.0019
- peptide microarray binding signal ([2]; peptide region: H3 112-124, peptide modifications: H3K115ac H3K122me3, binder concentration: 10 nM): 0.04 ± 0.0046
- peptide microarray binding signal ([2]; peptide region: H3 112-124, peptide modifications: H3K115ac H3K122me3, binder concentration: 100 nM): 0.0592 ± 0.018
- peptide microarray binding signal [3, 5]: 0.00634 ± 0.00027
- peptide microarray binding signal [3, 6]: 0.00679 ± 0.00065
- peptide microarray binding signal [4, 5]: 0.0228 ± 0.0018
- peptide microarray binding signal [4, 6]: 0.0104 ± 0.00089

B2: H3 50-62 E I R R Y Q K Sph T E L L I (peptide)
chain: EIRRYQKSTELLI
- peptide microarray binding signal ([1]; peptide region: H3 50-62, peptide modifications: H3S57ph, binder concentration: 50 nM): 0.000878 ± 5.7e-05
- peptide microarray binding signal ([1]; peptide region: H3 50-62, peptide modifications: H3S57ph, binder concentration: 500 nM): 0.00167 ± 0.00017
- peptide microarray binding signal ([2]; peptide region: H3 50-62, peptide modifications: H3S57ph, binder concentration: 10 nM): 0.00179 ± 2.8e-05
- peptide microarray binding signal ([2]; peptide region: H3 50-62, peptide modifications: H3S57ph, binder concentration: 100 nM): 0.00085 ± 3.4e-05
- peptide microarray binding signal [3, 7]: 0.000132 ± 5.8e-06
- peptide microarray binding signal [3, 8]: 0.000228 ± 4.4e-06
- peptide microarray binding signal [4, 7]: 0.000755 ± 0.00012
- peptide microarray binding signal [4, 8]: 0.000461 ± 8.7e-06

B3: H3 50-62 E I R R Y Q Kme3 S Tph E L L I (peptide)
chain: EIRRYQKSTELLI
- peptide microarray binding signal ([1]; peptide region: H3 50-62, peptide modifications: H3K56me3 H3T58ph, binder concentration: 50 nM): 0.0015 ± 4e-05
- peptide microarray binding signal ([1]; peptide region: H3 50-62, peptide modifications: H3K56me3 H3T58ph, binder concentration: 500 nM): 0.00129 ± 3.6e-05
- peptide microarray binding signal ([2]; peptide region: H3 50-62, peptide modifications: H3K56me3 H3T58ph, binder concentration: 10 nM): 0.00281 ± 8.3e-05
- peptide microarray binding signal ([2]; peptide region: H3 50-62, peptide modifications: H3K56me3 H3T58ph, binder concentration: 100 nM): 0.0017 ± 4.6e-05
- peptide microarray binding signal [3, 9]: 0.00109 ± 3.3e-05
- peptide microarray binding signal [3, 10]: 0.000799 ± 2.2e-05
- peptide microarray binding signal [4, 9]: 0.00261 ± 0.0003
- peptide microarray binding signal [4, 10]: 0.001211 ± 1.2e-05

B4: H3 112-124 I H A Kac R V T I M P Kme D I (peptide)
chain: IHAKRVTIMPKDI
- peptide microarray binding signal ([1]; peptide region: H3 112-124, peptide modifications: H3K115ac H3K122me1, binder concentration: 50 nM): 0.00809 ± 8.8e-05
- peptide microarray binding signal ([1]; peptide region: H3 112-124, peptide modifications: H3K115ac H3K122me1, binder concentration: 500 nM): 0.0164 ± 0.00068
- peptide microarray binding signal ([2]; peptide region: H3 112-124, peptide modifications: H3K115ac H3K122me1, binder concentration: 10 nM): 0.0183 ± 0.00056
- peptide microarray binding signal ([2]; peptide region: H3 112-124, peptide modifications: H3K115ac H3K122me1, binder concentration: 100 nM): 0.0281 ± 0.0012
- peptide microarray binding signal [3, 11]: 0.00164 ± 0.00014
- peptide microarray binding signal [3, 12]: 0.002054 ± 1.9e-05
- peptide microarray binding signal [4, 11]: 0.00136 ± 6.1e-05
- peptide microarray binding signal [4, 12]: 0.00138 ± 1.4e-05

B5: H3 112-124 I H A Kac R V T I M P Kac D I (peptide)
chain: IHAKRVTIMPKDI
- peptide microarray binding signal ([1]; peptide region: H3 112-124, peptide modifications: H3K115ac H3K122ac, binder concentration: 50 nM): 0.00947 ± 0.0003
- peptide microarray binding signal ([1]; peptide region: H3 112-124, peptide modifications: H3K115ac H3K122ac, binder concentration: 500 nM): 0.0259 ± 0.00095
- peptide microarray binding signal ([2]; peptide region: H3 112-124, peptide modifications: H3K115ac H3K122ac, binder concentration: 10 nM): 0.0323 ± 0.0014
- peptide microarray binding signal ([2]; peptide region: H3 112-124, peptide modifications: H3K115ac H3K122ac, binder concentration: 100 nM): 0.0605 ± 0.013
- peptide microarray binding signal [3, 13]: 0.00336 ± 0.0003
- peptide microarray binding signal [3, 14]: 0.00417 ± 0.0002
- peptide microarray binding signal [4, 13]: 0.00288 ± 0.00013
- peptide microarray binding signal [4, 14]: 0.00242 ± 9.5e-05

B6: H3 73-85 E I A Q D F Kme3 T D L R F Q (peptide)
chain: EIAQDFKTDLRFQ
- peptide microarray binding signal ([1]; peptide region: H3 73-85, peptide modifications: H3K79me3, binder concentration: 50 nM): 0.0032 ± 3.5e-05
- peptide microarray binding signal ([1]; peptide region: H3 73-85, peptide modifications: H3K79me3, binder concentration: 500 nM): 0.0059 ± 0.0008
- peptide microarray binding signal ([2]; peptide region: H3 73-85, peptide modifications: H3K79me3, binder concentration: 10 nM): 0.00483 ± 8.8e-05
- peptide microarray binding signal ([2]; peptide region: H3 73-85, peptide modifications: H3K79me3, binder concentration: 100 nM): 0.00723 ± 0.00027
- peptide microarray binding signal [3, 15]: 0.00851 ± 0.00073
- peptide microarray binding signal [3, 16]: 0.0112 ± 0.0053
- peptide microarray binding signal [4, 15]: 0.227 ± 0.017
- peptide microarray binding signal [4, 16]: 0.201 ± 0.042

B7: H3 112-124 I H A Kac R V T I M P Kme2 D I (peptide)
chain: IHAKRVTIMPKDI
- peptide microarray binding signal ([1]; peptide region: H3 112-124, peptide modifications: H3K115ac H3K122me2, binder concentration: 50 nM): 0.00668 ± 0.00012
- peptide microarray binding signal ([1]; peptide region: H3 112-124, peptide modifications: H3K115ac H3K122me2, binder concentration: 500 nM): 0.0132 ± 0.00064
- peptide microarray binding signal ([2]; peptide region: H3 112-124, peptide modifications: H3K115ac H3K122me2, binder concentration: 10 nM): 0.0198 ± 0.004
- peptide microarray binding signal ([2]; peptide region: H3 112-124, peptide modifications: H3K115ac H3K122me2, binder concentration: 100 nM): 0.0271 ± 0.0018
- peptide microarray binding signal [3, 17]: 0.00159 ± 0.00013
- peptide microarray binding signal [3, 18]: 0.00211 ± 5.8e-05
- peptide microarray binding signal [4, 17]: 0.00169 ± 0.00021
- peptide microarray binding signal [4, 18]: 0.00133 ± 4e-05

B8: H3 73-85 E I A Q D F K Tph D L R F Q (peptide)
chain: EIAQDFKTDLRFQ
- peptide microarray binding signal ([1]; peptide region: H3 73-85, peptide modifications: H3T80ph, binder concentration: 50 nM): 0.00129 ± 3.8e-05
- peptide microarray binding signal ([1]; peptide region: H3 73-85, peptide modifications: H3T80ph, binder concentration: 500 nM): 0.00386 ± 0.00022
- peptide microarray binding signal ([2]; peptide region: H3 73-85, peptide modifications: H3T80ph, binder concentration: 10 nM): 0.00406 ± 0.00014
- peptide microarray binding signal ([2]; peptide region: H3 73-85, peptide modifications: H3T80ph, binder concentration: 100 nM): 0.000921
- peptide microarray binding signal [3, 19]: 0.000547 ± 3.5e-05
- peptide microarray binding signal [3, 20]: 0.000685 ± 7.2e-06
- peptide microarray binding signal [4, 19]: 0.00186 ± 2e-05
- peptide microarray binding signal [4, 20]: 0.00127 ± 4.6e-05

B9: H3 73-85 E I A Q D F Kme2 T D L R F Q (peptide)
chain: EIAQDFKTDLRFQ
- peptide microarray binding signal ([1]; peptide region: H3 73-85, peptide modifications: H3K79me2, binder concentration: 50 nM): 0.002539 ± 2.2e-05
- peptide microarray binding signal ([1]; peptide region: H3 73-85, peptide modifications: H3K79me2, binder concentration: 500 nM): 0.00633 ± 0.00033
- peptide microarray binding signal ([2]; peptide region: H3 73-85, peptide modifications: H3K79me2, binder concentration: 10 nM): 0.00281 ± 3.1e-05
- peptide microarray binding signal ([2]; peptide region: H3 73-85, peptide modifications: H3K79me2, binder concentration: 100 nM): 0.00376 ± 0.00014
- peptide microarray binding signal [3, 21]: 0.00106 ± 6.2e-05
- peptide microarray binding signal [3, 22]: 0.00097 ± 2e-05
- peptide microarray binding signal [4, 21]: 0.0117 ± 0.004
- peptide microarray binding signal [4, 22]: 0.00709 ± 0.00024

B10: H3 112-124 I H A K R V T I M P K D I (peptide)
chain: IHAKRVTIMPKDI
- peptide microarray binding signal ([1]; peptide region: H3 112-124, binder concentration: 50 nM): 0.00972 ± 0.00063
- peptide microarray binding signal ([1]; peptide region: H3 112-124, binder concentration: 500 nM): 0.0345 ± 0.00086
- peptide microarray binding signal ([2]; peptide region: H3 112-124, binder concentration: 10 nM): 0.0135 ± 0.0014
- peptide microarray binding signal ([2]; peptide region: H3 112-124, binder concentration: 100 nM): 0.0205 ± 0.0093
- peptide microarray binding signal [3, 23]: 0.00261 ± 0.00029
- peptide microarray binding signal [3, 24]: 0.001883 ± 1.8e-05
- peptide microarray binding signal [4, 23]: 0.00415 ± 0.00045
- peptide microarray binding signal [4, 24]: 0.00167 ± 2.8e-05
